Experimental data taken from PubChem BioAssay (NCI).
The panel holds about 83,000 compounds, 20% with a hit somewhere; the sample as a whole holds those more often.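 Activity criterion: percent growth below 10, measured after cells in 96-well plates were exposed to a single compound concentration for 48 hours.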 The source made the active and inactive calls.

Experiments:
Test in all cases: NCI-60 one-dose screen, 48 h (100 = growth as untreated, 0 = no growth, -100 = all killed)
Details in all cases: 10 µM unless noted
[1] = system: SK-MEL-2 melanoma
[2] = system: EKVX NSCLC
[3] = system: SN12C renal
[4] = system: UO-31 renal
[5] = system: TK-10 renal
[6] = system: ACHN renal
[7] = system: CAKI-1 renal
[8] = system: A498 renal
[9] = system: CCRF-CEM leukemia
[10] = system: MOLT-4 leukemia

Measured: growth

Nc1nc2c(c3ncccc13)C(c1ccc(Cl)c(Cl)c1)Cc1ncccc1-2 (stereo not given)
inactive: [1] 18.4% | [2] 44.5% | [3] 34.1% | [4] 36.9% | [5] 29.5% | [6] 30.2% | [7] 30.9%
active: [8] -13.5% | [9] 2.45% | [10] 5.36%

COC(=S)SCN(CSC(=S)OC)c1ccc(Cl)cc1
inactive: [1] 106% | [2] 70.3% | [3] 80.7% | [4] 66.5% | [5] 109% | [6] 75.3% | [7] 62.8% | [8] 86.8% | [9] 77.7% | [10] 81.7%

C=C1C(=O)O[C@H]2[C@H]1CC/C(Cn1cc(Cn3ccc4ccccc43)nn1)=C\CC[C@@]1(C)O[C@@H]21
active: [4] -77.2% | [6] -52.9% | [9] -18.6% | [10] -8.31%
inactive: [1] 61.5% | [2] 58.6% | [3] 39.8% | [5] 16.8% | [7] 18.3% | [8] 74.3%

CCCCCCNC(=O)Oc1ccc(/C(=C(\C)c2ccccc2)c2ccc(OCCN(CC)CC)cc2)cc1
inactive: [1] 86.6% | [2] 90.5% | [3] 73% | [4] 28.8% | [5] 76.1% | [6] 88.1% | [7] 77% | [8] 81.7% | [9] 40.5% | [10] 20.3%

O=[N+]([O-])c1cccc(-c2nc3sccn3c2-c2ccnc(NCCCNS(=O)(=O)c3ccc(Br)cc3)n2)c1
inactive: [1] 47% | [2] 59.4% | [3] 53% | [4] 22.7% | [5] 102% | [6] 46.7% | [7] 41.4% | [8] 52.8% | [9] 18.6% | [10] 19.7%

CCCCCCCCCC(=O)Oc1ccc(/C(=C(/C)c2ccccc2)c2ccc(OCCN3CCCC3)cc2)cc1
active: [1] -31.5% | [4] 7.66% | [7] 1.34% | [8] 1.68% | [10] 2.39%
inactive: [2] 44.1% | [3] 44.8% | [5] 43% | [6] 35.2% | [9] 13.1%

CCOC(=O)CC(=O)c1c(C)cc(C)cc1C
inactive: [1] 93.4% | [2] 105% | [3] 94.1% | [4] 92.9% | [5] 116% | [6] 83.7% | [7] 97% | [8] 96.8% | [9] 90.9% | [10] 78.7%

O=c1cc(-c2ccccc2)[nH]c2ccccc12
inactive: [1] 55.8% | [2] 50.5% | [3] 91.6% | [4] 46.6% | [5] 11.4% | [6] 48.8% | [7] 47.4% | [8] 47.6% | [9] 15.2% | [10] 32%

CC#CC#Cc1cccc(=O)o1
active: [1] -47.3% | [7] 4.28%
inactive: [2] 20.7% | [3] 81.6% | [4] 40.7% | [5] 73.7% | [6] 68.5% | [8] 113% | [9] 11.9% | [10] 64.9%

C=C1CC[C@@H]2[C@](C)(COC(C)=O)[C@H](OC(C)=O)CC[C@@]2(C)[C@@H]1CC(Nc1ccc(S(=O)(=O)Nc2ccc(Cl)nn2)cc1)C1=CCOC1=O (stereo not given in full)
inactive: [1] 58.3% | [2] 87.3% | [4] 18.4% | [5] 69.8% | [6] 16.1% | [7] 31.8% | [8] 89%
active: [3] -27.6% | [9] -10.3% | [10] 0.401%

c1ccc2c(Nc3cccc4ccccc34)cccc2c1
inactive: [1] 38.6% | [2] 78.1% | [3] 58.8% | [4] 41.3% | [5] 81.3% | [6] 79.1% | [7] 40.3% | [8] 81.2% | [9] 59.8% | [10] 30.5%

COc1ccc(-c2cc(-c3cccnc3)nc3sc4c(=O)n(-c5ccc(C)cc5)cnc4c23)cc1OC
inactive: [1] 108% | [2] 86.4% | [3] 92.2% | [4] 82% | [5] 111% | [6] 88.1% | [7] 76.3% | [8] 91% | [9] 105% | [10] 97.4%

C[C@@H]1CCC2=C(CCC[C@]2(C)C(=O)O)[C@@]1(C)CCc1ccoc1
inactive: [1] 92.1% | [2] 101% | [3] 89.6% | [4] 87.7% | [5] 92.3% | [6] 101% | [7] 99.6% | [8] 83.3% | [9] 102% | [10] 113%

O=C1C(Cl)=C(Cl)C(=O)c2c1nc1n2CCCC1
inactive: [1] 88.1% | [2] 95.9% | [3] 96.5% | [4] 88.8% | [5] 60% | [7] 100% | [8] 76.2% | [9] 11.7%
active: [6] -8.54% | [10] 9.16%

COc1ccc(-c2c3c(nc4n[nH]c(-c5ccc(Cl)cc5)c24)-c2ccccc2C(=O)C3=O)cc1
active: [1] -49.8% | [4] 0.604% | [5] -28.7% | [9] -6.2% | [10] 0.0593%
inactive: [2] 59% | [3] 12% | [6] 10.7% | [7] 47.1% | [8] 53.8%

CC(=O)CC(C)(C)c1ccc(Cl)cc1
inactive: [1] 108% | [2] 101% | [3] 97.7% | [4] 85.5% | [5] 114% | [6] 102% | [7] 90.2% | [8] 108% | [9] 101% | [10] 100%

CC(C)(C)n1cc(-c2ccnc(NCCCNS(=O)(=O)c3cccc4ccccc34)c2)c(-c2cccc(O)c2)n1
inactive: [1] 30.1% | [2] 42.3% | [3] 36.7% | [4] 44.8% | [5] 74.8% | [6] 36.7% | [7] 40.4% | [8] 48% | [9] 22.1%
active: [10] 7.2%

O=[N+]([O-])c1cccc(-c2nc3sccn3c2-c2ccnc(NCCCNS(=O)(=O)c3ccc(F)cc3)n2)c1
active: [1] -15.9% | [4] -26.8% | [6] 5.38% | [7] 9.79% | [9] 1.95% | [10] -18.2%
inactive: [2] 18.3% | [3] 10.6% | [5] 44.6% | [8] 29.7%

CN1CCOCCOCCOc2ccccc2NC(=O)c2nc(cnc2N)-c2ccc(cc2)S1(=O)=O
active: [6] 8.87% | [9] 2.07% | [10] 0.82%
inactive: [1] 49.8% | [2] 80.4% | [3] 64.7% | [4] 42.1% | [5] 43.7% | [7] 53.7% | [8] 29.3%

CN1CCN(Cc2ccc(NC(=O)c3[nH]ncc3Nc3ncnc4[nH]ccc34)cc2)CC1
inactive: [2] 13% | [3] 13.3%
active: [1] -12.3% | [4] 3.55% | [5] -61.8% | [6] 5.97% | [7] -1.63% | [8] -59% | [9] 4.71% | [10] -20.9%

COc1ccc(C2Nc3ccccc3-n3cccc32)cc1 (stereo not given)
inactive: [1] 92.7% | [2] 68.8% | [3] 97.4% | [4] 58.3% | [5] 100% | [6] 88% | [7] 89% | [8] 93.2% | [9] 104% | [10] 120%

C=C1CCC2C3(C)COC(c4ccc(SC)cc4)OC3CCC2(C)C1C/C=C1/C(=O)OCC1O (stereo not given)
inactive: [1] 64.8% | [2] 56.1% | [3] 65.6% | [4] 60.7% | [5] 101% | [6] 74.2% | [7] 75.3% | [8] 96.7%
active: [9] 2.76% | [10] 5.06%

COc1ccc(C(=O)/C=C/c2cc3ccccc3[nH]c2=O)cc1
inactive: [1] 55.1% | [2] 79% | [3] 45% | [4] 24.9% | [5] 24.7% | [6] 57.9% | [7] 42.8% | [8] 47.4% | [9] 19.5% | [10] 32.5%

O=C(O)c1cccc2c1-c1ccccc1C2=O
inactive: [1] 98.4% | [2] 90.3% | [3] 84.2% | [4] 94.3% | [5] 91.1% | [6] 94.4% | [7] 65.1% | [8] 96.1% | [9] 84.2% | [10] 99.4%

O=C1/C(=C/c2ccc(Cl)c(Cl)c2)CN(C(=O)CCN2CCC(=NO)CC2)C/C1=C\c1ccc(Cl)c(Cl)c1
active: [1] -86.9% | [2] -85.1% | [3] -97.3% | [4] -95.7% | [5] -88.9% | [6] -98.4% | [7] -92.1% | [8] -92% | [9] -28.2% | [10] -21.7%

CC[C@H](Nc1cc(C)nc(N)n1)c1nc2cccc(NCc3ccc(C(=O)NO)cc3)c2c(=O)n1-c1ccccc1
inactive: [1] 33.1% | [2] 64.3% | [3] 29% | [4] 80.1% | [5] 32.1% | [6] 79.9% | [7] 71.8%
active: [8] -3.63% | [9] -11% | [10] -9.86%

Cc1ccc(N)cc1F
inactive: [1] 97.1% | [2] 98% | [3] 96% | [4] 92.6% | [5] 123% | [6] 99.8% | [7] 74.5% | [8] 98.2% | [9] 102% | [10] 92.3%
